# Source: PubChem BioAssay AID1508600 (Functional Genomics Laboratory (NCATS/FGL), 2020)
# Hit rate of the full screen: of about 53,000 sequences, about 3,700 (7%) were called active. The sample as a whole holds a higher share of actives than the screen did. Unmarked numbers belong to inactive results.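 Rule for the calls: active = gene knockdowns whose robust z-score for IL-1 alpha signal is at least 2 or at most -2, so actives lie on both sides; inactive = the rest.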
# Experiment: Components of the Cytosolic LPS Sensing Pathway: Gene Identification via Genome-wide siRNA Screen;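 note: robust z of the log signal after scaling to non-targeting control siRNA wells of the plate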
# Settings: RAW264.7 macrophages, IL-1a HTRF, actives lie on both sides, screened at 100 nM (by protocol), cells primed 5 h with Pam3CSK4 first
# In short: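 Knockdown: 100 nM siRNA, 48h, RAW264.7. Stimulation: Pam3CSK4 5 h, then LipidA via TransIT-TKO 24 h. Output: supernatant IL-1a HTRF, negative-control-normalized, log robust z-score; viability by CellTiter-Glo.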
row,Sequence,z-score
1,CCAGCUAAAAAGAUGGUAGTT against Rreb1,0.319
2,GGCAACUUGGGAGUUUCACTT against Kcnab1,1.41
3,CCAGUUGACAGGUUUGAUCTT against Habp4,-0.255
4,GCAACACACCAUAUCAGGATT against Tas2r135,-0.322
5,GCUCAACCUAACUUUGUGGTT against Ccdc3,0.421
6,GGAUGCCUGAGUGCUACAUTT against Lsm4,-0.837
7,GCCCAAAGGUCAAGGAUAUTT against Rptn,-0.036
8,GGAAAGUCCUUCAUCAGCATT against Cep120,-2.91 (active)
9,GGUCAGAAGAGAUCAAAAGTT against Ttc23,-0.0386
10,GGUGGAUAGAGCAAUUGAATT against Jph1,1.5
11,GGCUCGUCAAAUCAAGUAUTT against H2bc6,-2.37 (active)
12,CCUUUGGACGCAACCAGUUTT against Ugt1a6b,2.04 (active)
13,GGCUUUCAUUCUGCAGCUATT against Olfr1089,-2.13 (active)
14,GGCUUGACUGCUAUUUUAGTT against Csn1s1,0.711
15,GGAGGAAGAGGAGAAUCUATT against Supt6,-2.57 (active)
16,GCCGGCCAGAAUAUACAUUTT against Fndc10,0.415
17,GGGAGGACAUCCAGACAAUTT against Fam13b,-0.305
18,GGAUUAAAGCAGAAUAUGATT against Paics,-0.561
19,CGCUCACUGGUUUUUAAUUTT against Itpripl2,0.694
20,CCCUGCUUCGUGUGCUAUUTT against C130074G19Rik,0.499
21,GCAAGUCCUACAAUACAACTT against Tk1,5.5 (active)
22,GCGAGUUUAAUGUUUAUGCTT against Pdgfra,-1.29

row,Sequence,z-score
1,CCAAUGGAACAUUAAGUGATT against Psma1,-0.485
2,GGCAAGCUUCCAGAUCGAATT against Adam23,0.0113
3,GGCGGAGUAGACUUCAUAUTT against Olfr593,0.363
4,CGCAUUUUAGUUCAUCUGUTT against Sowahb,-0.669
5,GGCUGUCAUGCAUUAUAUGTT against Tfeb,-0.535
6,CCCUGAAGGCUUACUUUUUTT against Cfap299,-0.231
7,GCCAAAAAGUGUGUGUUGGTT against Olfr731,0.0799
8,GGAAAAGGUCAUUAUCAUUTT against Hsf3,-2.11 (active)
9,GCUAACACUGCGCUUGGAATT against 1700067K01Rik,-1.39
10,GGUAUAUGUCACCAUACUCTT against Phxr2,-1.99
11,CCGCCGAUGAGUUUGUUAATT against Hsd17b3,1.2
12,CCAAAUGAAAUUAGUCCUCTT against Eif5,-0.347
13,GGACAAUCCAUAAGUUAAATT against Scai,0.22
14,GGUCGUGUUCGAGCAAACCTT against Tpi1,-0.725
15,GGUGUUACCCUCCUUAGAGTT against Tmem230,-1.03
16,CGGAUUUUGAAGUACACCGTT against Alg8,0.207
17,GCUCAAGUUAAUCUGUUGUTT against Ywhae,0.962
18,GGCAUUUGACUUUAUUGCATT against Nit1,3.54 (active)
19,CCGUAAGCUGUCUCUUUGUTT against Pla2g4c,-1.97
20,GCAGCUCCUUUAUACCCACTT against Mxra7,-1.25
21,GGAUUUCUACAGGGUGUAUTT against Trim8,-1.19
22,GGGAUGGAGAAUCAAGAUATT against Tmem117,-1.9

row,Sequence,z-score
1,GGACAUUGCAUUGCUCAUGTT against Sec1,-0.526
2,GGUUCUAAUAAAAAUCGGUTT against Pcdhb1,0.659
3,CCCUCUCUGGGACUACAUATT against Zfp395,0.00687
4,GGGCCCAUUUUCAGAAAUGTT against Tagln3,0.0546
5,CCAUCUACAAGUGUCCUUATT against Zfp276,-0.632
6,GCCCAAGGAGGCAUUGAUATT against Fbxo8,-0.653
7,GGACUCUUUUCUACGUGGATT against Klhl1,2.54 (active)
8,CCUGAUUCCAAAUGUGUUUTT against Sgcb,0.158
9,GGAUAGGGAUUGGAGAUAUTT against Stn1,0.203
10,GGAUAACAGAUGGUUAAUATT against Pramel48,0.202
11,GGCUAAAUGCCGAUGUACUTT against Gapvd1,2.08 (active)
12,GGUGAUGUAUAUUGAGUCUTT against Sdcbp2,0.149
13,GGCCUCAGCUCACAACAAATT against Sf3b4,-1.71
14,CCAAGACUGUGACAAGUUUTT against Ctsz,-0.557
15,GGAGCUCAUGGAAAUCUGUTT against Pfpl,0.446
16,GGAAAAUCAUGGGAGCCUUTT against Lpo,-0.435
17,GCUCGUUUGAUGCUGUCUCTT against Prkag1,-1.17
18,GGCACAAGAGCAAAGGCUUTT against Gmppb,-0.575
19,GGUCAUUUCAAGUGCUAAGTT against Adgra1,2.76 (active)
20,GCAACUGGUGAUAAGGUGUTT against Flywch1,0.486
21,GCUCAACAAAGCCUGUUCGTT against Zp3,2.35 (active)
22,GGAAUUCACAGAUACCGUGTT against Guca1a,0.93

row,Sequence,z-score
1,GAUGGAGAAACUGAAGAAGTT against Olfml2a,-0.117
2,GGCCAUCACUAUUAGCCUCTT against Vmn1r70,-0.214
3,GGAUCAACUGGUGACACAGTT against Preb,-0.00996
4,GGUCGACAGUUAAAAUGAUTT against Bpifc,-0.431
5,GGAAGAGAGCCUCUGCCAATT against Ccnb2,2.28 (active)
6,GCUGAUUGAGCAUCCGAUGTT against Ggt1,2.78 (active)
7,GGAAGGACUUAAAUGAUGCTT against Rnf187,-1.18
8,GGCCAGGAAAGAUACAGGATT against Rab3c,0.486
9,GCCUAGUGACCCUUUACUATT against Stx1a,0.51
10,GCUUUUGGUACAGGAUGCCTT against 5830411N06Rik,-2.68 (active)
11,GGUAUGUCCUCUGGUCAAUTT against Bpifa1,0.282
12,GGGCGAUAUUAUGAGCAACTT against Atp1b2,3.78 (active)
13,GCCAACCAGGAUUUUACAATT against Fga,0.463
14,GGACUUCAUGGCUAGUUUCTT against B4galt4,-0.14
15,GGCAACAGCAUCCUACUCUTT against Olfr652,-2.12 (active)
16,GGGACUUGAUCUCCUGAGUTT against Krtap4-2,-0.223
17,GCUGUUUUGUCUCCAGCCCTT against Zbtb20,-0.118
18,GGGCAUUUUAACCAAAUGATT against Marchf11,0.544
19,GCAAUGUUCUCCGUAAACATT against Acss2,1.15
20,GGAGCUUGAAAUUGUCAUUTT against Magoh,-3.51 (active)
21,GGAAAGGACAAGAAAAUUUTT against Strn,-2.03 (active)
22,CCUGAUCCGAUCAUCAGGATT against Cytip,0.133

row,Sequence,z-score
1,GGACCAGCACAUGUGGAUUTT against Olfr547,0.31
2,GGAGAAGAGAUCCCUGAACTT against Neurod2,-0.491
3,GGAGAUUGGAUCCCGAAACTT against Pxn,-0.431
4,CCAACCAGACUUAUUUAAUTT against Zfp37,1.61
5,GCCAUCCUUCCAUUUAAGATT against Wdyhv1,-0.478
6,GCAGGUCUUACCAGAUCGATT against Thap3,-0.765
7,GCUCUCGUAGACUGCUAUATT against Ppp1r14c,2.13 (active)
8,GGAAGUCAACAAUGCAUUCTT against Olfr1451,-0.133
9,GGUAUGAUGAUUGUUAGAUTT against Phf20,0.141
10,GGUAGCAUUAUUUGUCCUATT against Pcdh15,0.675
11,GGCAACUGAAUGUUUCCUATT against Nudt19,-1.41
12,GCUGGAUCCAUCUAAUUGCTT against Klhl12,0.0684
13,GGUGUUUUCCAACAUCCUCTT against Ccrl2,3.06 (active)
14,CGACAGAGUGAAAAUUAAGTT against Setd3,-0.937
15,AAUAGACUGGUACUCUCUGTT against Olfr476,1.08
16,GGAAGUCUAUGGUUUUUAGTT against Csnk2b,2.97 (active)
17,GCAGUGAACCGUAUUGGACTT against Ncam1,0.406
18,GUACACCAGUGGAAGCACATT against Sprr2b,-1.91
19,CCUGAGAUUUCCUAACAUCTT against Prr11,-0.281
20,GGAAUGGACAAAAUGAUUCTT against Cct4,1.53
